Experimental data taken from PubChem BioAssay (NCATS).
Records with an inconclusive call do not appear. Activity calls are given as the source filed them. Unless noted, calls follow the shape of the dose curve; as a rule, active = well fitted curve in the direction sought with a large enough effect; inconclusive = small, poorly fitted or top-dose-only effect, or another doubt; inactive = no such curve, though single readings can be large; an effect the other way counts as inactive or inconclusive.

Tests used:
[1] = biological target: Beta-2 adrenergic receptor (Homo sapiens) (UniProt P07550); experiment: qHTS validation assay of beta-arrestin-biased ligands of beta2-adrenergic receptor (AID 485366); also: 0% is about no effect
Beta-2 adrenergic receptor (Homo sapiens), sequence (P07550 whole entry, looked up): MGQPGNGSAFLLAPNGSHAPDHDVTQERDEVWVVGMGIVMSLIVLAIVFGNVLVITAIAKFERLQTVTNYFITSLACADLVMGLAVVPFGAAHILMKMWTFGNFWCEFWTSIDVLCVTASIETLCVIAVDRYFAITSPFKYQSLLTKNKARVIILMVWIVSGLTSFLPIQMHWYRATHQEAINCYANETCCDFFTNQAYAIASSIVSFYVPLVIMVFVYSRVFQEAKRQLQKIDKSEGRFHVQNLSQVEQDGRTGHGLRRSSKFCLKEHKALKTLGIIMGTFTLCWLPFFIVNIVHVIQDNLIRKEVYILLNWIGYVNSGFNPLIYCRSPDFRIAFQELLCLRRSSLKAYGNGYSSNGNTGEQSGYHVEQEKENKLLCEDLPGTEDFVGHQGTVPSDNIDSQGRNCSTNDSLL
Procedure, shortened: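 Agonism was measured as beta-arrestin recruitment to recombinant beta2-AR, releasing tTA to drive luciferase. Cells were exposed for 18 hr at 37 degrees C to a series up to 46 microM. %Activity from corrected luminescence gave concentration-response curves.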

[2] = biological target: ATP-dependent 6-phosphofructokinase (Trypanosoma brucei brucei) (UniProt O15648); experiment: qHTS Validation Assay to Find Inhibitors of T. brucei phosphofructokinase (AID 485368)
ATP-dependent 6-phosphofructokinase (Trypanosoma brucei brucei), sequence (O15648 whole entry, looked up): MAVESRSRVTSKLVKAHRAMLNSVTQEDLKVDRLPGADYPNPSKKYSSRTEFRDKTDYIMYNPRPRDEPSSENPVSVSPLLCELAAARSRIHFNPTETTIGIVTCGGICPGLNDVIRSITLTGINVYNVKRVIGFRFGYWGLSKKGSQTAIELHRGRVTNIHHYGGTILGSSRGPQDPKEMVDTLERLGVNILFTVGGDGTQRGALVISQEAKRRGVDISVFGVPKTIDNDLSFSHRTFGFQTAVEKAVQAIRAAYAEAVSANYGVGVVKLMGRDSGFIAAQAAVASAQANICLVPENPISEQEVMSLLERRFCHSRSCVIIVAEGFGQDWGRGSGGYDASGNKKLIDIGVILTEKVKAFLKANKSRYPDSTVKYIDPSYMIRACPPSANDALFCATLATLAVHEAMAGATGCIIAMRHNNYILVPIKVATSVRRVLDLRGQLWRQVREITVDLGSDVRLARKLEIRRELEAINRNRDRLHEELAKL
Procedure, shortened: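 ADP-Glo luminescence, two-step: residual ATP depleted, then ADP converted to ATP for luciferase. Enzyme 1.25 nM, F6P 0.5 mM, ATP 0.1 mM, pH 8.0 TEA buffer, 45 min RT. Curves fitted and classed by quality and efficacy.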

[3] = Quantitative high throughput screen for delayed death inhibitors of the malarial parasite plastid, 96 hour incubation (AID 488745); also: series mostly up to about 29 µM; % is scaled to controls: 0 for no effect and ±100 for the full control effect; nearly all actives have a fitted effect of over 70% in size
Procedure, shortened: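 Two-generation (96 h) exposure of luciferase-reporter P. falciparum in erythrocytes, 2% hematocrit, 0.1% parasitemia final, 37 C, 5% CO2, RPMI 1640 with 0.5% Albumax. Growth inhibition scored by reduced luminescence.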

[4] = Quantitative high throughput screen for delayed death inhibitors of the malarial parasite plastid, 48 hour incubation (AID 488752); also: % is scaled to controls: 0 for no effect and ±100 for the full control effect; nearly all actives have a fitted effect of over 65% in size
Procedure, shortened: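 Cultures: infected erythrocytes at final 2% hematocrit and 0.1% parasitemia in Albumax-supplemented RPMI. Parasites express integrated firefly luciferase. Incubation with compound lasts 48 h before luminescent detection of remaining reporter activity.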

[5] = biological target: Thioredoxin reductase 1, cytoplasmic (Rattus norvegicus) (UniProt O89049); experiment: qHTS Assay for Substrates of Mammalian Selenoprotein Thioredoxin Reductase 1 (TrxR1) (AID 488772);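 also: series mostly up to about 57 µM; 0% is about no effect; a drop in NADPH fluorescence below the no-compound background marks a TrxR1 substrate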
Thioredoxin reductase 1, cytoplasmic (Rattus norvegicus), sequence (O89049 whole entry, looked up): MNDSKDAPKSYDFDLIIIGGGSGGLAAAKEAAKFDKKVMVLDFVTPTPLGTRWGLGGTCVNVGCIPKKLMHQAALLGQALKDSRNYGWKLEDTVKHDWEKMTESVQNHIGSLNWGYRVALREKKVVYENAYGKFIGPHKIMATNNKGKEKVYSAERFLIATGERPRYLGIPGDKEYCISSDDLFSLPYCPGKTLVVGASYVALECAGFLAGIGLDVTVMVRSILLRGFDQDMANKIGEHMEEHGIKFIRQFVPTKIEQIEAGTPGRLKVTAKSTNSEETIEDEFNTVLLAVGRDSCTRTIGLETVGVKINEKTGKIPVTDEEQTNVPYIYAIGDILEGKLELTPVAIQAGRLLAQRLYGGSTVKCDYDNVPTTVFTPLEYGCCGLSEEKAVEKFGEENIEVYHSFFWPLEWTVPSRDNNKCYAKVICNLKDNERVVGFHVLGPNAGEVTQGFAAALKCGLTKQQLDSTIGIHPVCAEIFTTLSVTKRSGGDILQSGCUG
Procedure, shortened: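 In this dual-purpose format, potential substrates are identified from the first fluorescence read after selenite addition, not from the 8-minute delta. Rat enzyme is preincubated with NADPH and then with compound at ~22 deg C.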

[6] = biological target: Thioredoxin reductase 1, cytoplasmic (Rattus norvegicus) (UniProt O89049); experiment: qHTS Assay for Inhibitors of Mammalian Selenoprotein Thioredoxin Reductase 1 (TrxR1) (AID 488773); details: Potency: inhibition;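 also: drop in NADPH fluorescence over an 8 min run after selenite addition; series mostly up to about 57 µM; % is scaled to controls: 0 for no effect and ±100 for the full control effect; nearly all actives have a fitted effect of over 40% in size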
Procedure, shortened: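 Inhibition is scored from the loss of NADPH fluorescence between first and last reads of an 8-min kinetic run. Selenite (400 uM) was the substrate, added after 15 min compound preincubation at room temperature.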

[7] = biological target: M-phase phosphoprotein 8 (Homo sapiens) (UniProt Q99549); experiment: qHTS Validation Assay for Inhibitors for MPP8 Chromodomain Interactions with Methylated Histone Tails (AID 488949); also: top concentration of the series differs between compounds; % is scaled to controls: 0 for no effect and ±100 for the full control effect; nearly all actives have a fitted effect of over 55% in size
M-phase phosphoprotein 8 (Homo sapiens), sequence (Q99549 whole entry, looked up): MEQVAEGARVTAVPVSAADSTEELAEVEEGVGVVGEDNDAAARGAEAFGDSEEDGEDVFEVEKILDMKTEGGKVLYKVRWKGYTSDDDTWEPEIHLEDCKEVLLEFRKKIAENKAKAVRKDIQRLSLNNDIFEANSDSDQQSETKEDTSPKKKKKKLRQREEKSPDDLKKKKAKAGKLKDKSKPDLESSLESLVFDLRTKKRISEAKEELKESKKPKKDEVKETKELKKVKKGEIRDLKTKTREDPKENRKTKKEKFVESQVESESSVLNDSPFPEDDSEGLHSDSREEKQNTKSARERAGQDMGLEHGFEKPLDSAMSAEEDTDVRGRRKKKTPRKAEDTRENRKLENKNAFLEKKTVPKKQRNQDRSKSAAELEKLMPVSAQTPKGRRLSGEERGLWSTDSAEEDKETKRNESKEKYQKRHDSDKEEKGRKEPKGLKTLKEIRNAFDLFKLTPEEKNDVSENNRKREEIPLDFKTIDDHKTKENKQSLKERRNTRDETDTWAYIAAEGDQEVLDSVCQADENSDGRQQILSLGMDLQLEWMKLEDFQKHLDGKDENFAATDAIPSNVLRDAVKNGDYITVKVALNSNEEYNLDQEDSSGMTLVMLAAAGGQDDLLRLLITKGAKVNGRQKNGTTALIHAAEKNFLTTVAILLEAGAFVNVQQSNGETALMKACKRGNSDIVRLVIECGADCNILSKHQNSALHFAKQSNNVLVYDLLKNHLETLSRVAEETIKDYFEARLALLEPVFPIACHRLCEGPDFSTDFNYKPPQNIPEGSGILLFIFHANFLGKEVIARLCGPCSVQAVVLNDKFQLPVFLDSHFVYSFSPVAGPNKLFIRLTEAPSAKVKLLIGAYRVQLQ
Procedure, shortened: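 MPP8 (50 nM) was pre-bound to 50 nM biotinylated H3(1-18)K9me3 peptide in PBS pH 7.4 with 0.01% Tween-20. Compounds were then added for 30 min at room temperature, and complex disruption was read by AlphaScreen with streptavidin donor and nickel-chelate acceptor beads.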

[8] = biological target: Chromobox protein homolog 1 (Homo sapiens) (UniProt P83916); experiment: qHTS Validation Assay for Inhibitors of HP1-beta Chromodomain Interactions with Methylated Histone Tails (AID 488953);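 also: loss of AlphaScreen luminescence from HP1-beta binding biotinylated H3K9me3 peptide; series mostly up to about 110 µM; % is scaled to controls: 0 for no effect and ±100 for the full control effect; nearly all actives have a fitted effect of over 50% in size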
Chromobox protein homolog 1 (Homo sapiens), sequence (P83916 whole entry, looked up): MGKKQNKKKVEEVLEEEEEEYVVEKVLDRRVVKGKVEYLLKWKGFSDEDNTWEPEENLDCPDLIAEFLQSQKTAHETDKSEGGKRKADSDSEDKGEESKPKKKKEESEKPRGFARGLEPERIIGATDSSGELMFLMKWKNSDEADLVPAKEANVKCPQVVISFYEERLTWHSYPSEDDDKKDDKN
Procedure, shortened: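 Compounds pinned into a preassembled complex of HP1-beta and trimethyl-K9 histone H3(1-18) biotin peptide (50 nM each; PBS pH 7.4, 0.01% Tween-20). After 30 min, bead-based AlphaScreen detection followed.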

[9] = biological target: Methanococcus maripaludis chaperonin (MmCpn) (UniProt Q6LX38); experiment: High-Throughput Screening for Modulators of Cytosolic Chaperonin Activity: MmCpn Primary Screen (AID 488978);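 also: 50 nM MmCpn enzyme hydrolysing 30 µM ATP at 37 °C; 0% is about no effect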
Methanococcus maripaludis chaperonin (MmCpn), sequence (Q6LX38 1-543): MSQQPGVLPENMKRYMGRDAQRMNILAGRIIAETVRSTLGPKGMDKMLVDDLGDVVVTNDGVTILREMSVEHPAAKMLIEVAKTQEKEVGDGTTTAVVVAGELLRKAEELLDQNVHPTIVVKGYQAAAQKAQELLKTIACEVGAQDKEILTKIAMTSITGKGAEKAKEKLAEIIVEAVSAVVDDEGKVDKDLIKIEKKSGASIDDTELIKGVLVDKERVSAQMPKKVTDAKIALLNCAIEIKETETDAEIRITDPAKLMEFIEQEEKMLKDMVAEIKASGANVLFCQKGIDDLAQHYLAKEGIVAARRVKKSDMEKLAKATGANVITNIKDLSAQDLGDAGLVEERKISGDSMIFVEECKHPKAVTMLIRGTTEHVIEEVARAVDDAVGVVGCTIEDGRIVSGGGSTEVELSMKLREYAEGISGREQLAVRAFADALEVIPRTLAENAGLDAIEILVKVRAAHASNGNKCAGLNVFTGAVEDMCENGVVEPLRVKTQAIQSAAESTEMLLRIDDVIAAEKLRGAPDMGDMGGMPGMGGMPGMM
Procedure, shortened: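 MmCpn at 50 nM final was preincubated 5 min at RT with compound. ATP was then added at 30 uM final for 10 min at 37 C. ADP formed was detected by Transcreener HTRF (665/590 nm).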

[10] = biological target: Transient receptor potential cation channel subfamily V member 1 (Homo sapiens) (UniProt Q8NER1); experiment: HTS Assay for Compounds that Act as Enhancers of the Vanilloid Receptor 1 (AID 488979); also: 0% is about no effect
Transient receptor potential cation channel subfamily V member 1 (Homo sapiens), sequence (Q8NER1 whole entry, looked up): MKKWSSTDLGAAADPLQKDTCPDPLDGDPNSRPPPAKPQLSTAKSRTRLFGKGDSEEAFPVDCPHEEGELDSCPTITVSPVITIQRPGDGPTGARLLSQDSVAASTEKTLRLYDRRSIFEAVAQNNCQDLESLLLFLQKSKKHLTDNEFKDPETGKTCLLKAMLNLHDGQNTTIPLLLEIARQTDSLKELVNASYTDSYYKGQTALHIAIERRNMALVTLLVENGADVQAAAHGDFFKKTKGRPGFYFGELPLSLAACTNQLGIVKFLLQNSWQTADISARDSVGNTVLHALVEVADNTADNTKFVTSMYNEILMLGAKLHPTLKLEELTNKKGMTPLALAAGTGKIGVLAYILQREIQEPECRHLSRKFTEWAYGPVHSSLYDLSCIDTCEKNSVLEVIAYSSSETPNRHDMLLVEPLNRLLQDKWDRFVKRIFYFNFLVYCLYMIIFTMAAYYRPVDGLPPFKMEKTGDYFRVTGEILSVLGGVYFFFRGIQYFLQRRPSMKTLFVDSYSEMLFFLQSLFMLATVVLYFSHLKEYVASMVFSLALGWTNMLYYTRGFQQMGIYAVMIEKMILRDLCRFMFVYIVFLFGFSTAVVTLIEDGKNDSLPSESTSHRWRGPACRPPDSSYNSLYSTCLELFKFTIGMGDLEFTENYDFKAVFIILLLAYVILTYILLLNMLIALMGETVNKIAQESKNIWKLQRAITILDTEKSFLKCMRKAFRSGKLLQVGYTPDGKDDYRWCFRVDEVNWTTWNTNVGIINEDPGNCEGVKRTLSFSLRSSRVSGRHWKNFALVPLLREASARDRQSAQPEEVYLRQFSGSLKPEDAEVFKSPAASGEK
Procedure, shortened: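 Calcium influx kinetics via Fluo-8 (480/520 nm) in TRPV1-expressing cells, 2000/well cultured overnight at 35.5C. Compound-alone read 3 min (agonist phase), followed by EC20 capsaicin challenge for 2 min (enhancer phase).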

[11] = biological target: Thyrotropin receptor (Homo sapiens) (UniProt P16473); experiment: qHTS Assay for Antagonists of the Thyroid Stimulating Hormone Receptor (AID 488980); also: series mostly up to about 58 µM; 0% is about no effect
Thyrotropin receptor (Homo sapiens), sequence (P16473 whole entry, looked up): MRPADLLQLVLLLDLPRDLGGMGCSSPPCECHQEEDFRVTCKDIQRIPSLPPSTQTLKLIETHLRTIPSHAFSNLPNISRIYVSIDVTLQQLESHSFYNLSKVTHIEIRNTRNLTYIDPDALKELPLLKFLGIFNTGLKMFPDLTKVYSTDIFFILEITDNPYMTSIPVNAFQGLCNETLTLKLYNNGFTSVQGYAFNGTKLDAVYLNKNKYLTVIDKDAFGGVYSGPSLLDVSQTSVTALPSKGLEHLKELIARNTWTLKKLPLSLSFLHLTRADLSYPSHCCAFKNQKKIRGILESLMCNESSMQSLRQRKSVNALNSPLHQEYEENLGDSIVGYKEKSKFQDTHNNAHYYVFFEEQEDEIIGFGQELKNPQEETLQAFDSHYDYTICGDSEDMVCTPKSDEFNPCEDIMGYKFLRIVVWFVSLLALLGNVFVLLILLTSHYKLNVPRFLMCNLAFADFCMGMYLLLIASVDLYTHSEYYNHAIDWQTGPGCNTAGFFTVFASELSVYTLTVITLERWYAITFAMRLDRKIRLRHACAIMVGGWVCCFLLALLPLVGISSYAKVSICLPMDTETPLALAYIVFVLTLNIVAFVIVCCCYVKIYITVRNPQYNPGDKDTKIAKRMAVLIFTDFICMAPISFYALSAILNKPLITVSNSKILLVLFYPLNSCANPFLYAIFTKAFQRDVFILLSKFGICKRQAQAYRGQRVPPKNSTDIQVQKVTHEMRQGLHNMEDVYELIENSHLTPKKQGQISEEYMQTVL
Procedure, shortened: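 TSHR-transfected HEK293 cells (2000/well) in HEPES-buffered HBSS with 70 uM RO 20-1724 were stimulated with 4 nM TSH (EC80, final) in the presence of compound. cAMP was measured by HTRF competition after lysis and 30 min at RT.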

[12] = biological target: D(1A) dopamine receptor (Homo sapiens) (UniProt P21728); experiment: HTS Assay for Allosteric Agonists of the Human D1 Dopamine Receptor: Primary Screen for Agonists (AID 488981); also: 0% is about no effect
Procedure, shortened: (§1)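 Calcium flux in an inducible, force-coupled HEK293 Trex D1 line (overnight at 30 C): agonist mode is the 180 s kinetic read after compound; potentiator mode is the following 180 s read after dopamine at EC20.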

[13] = biological target: D(1A) dopamine receptor (Homo sapiens) (UniProt P21728); experiment: HTS Assay for Allosteric Agonists of the Human D1 Dopamine Receptor: Primary Screen for Potentiators (AID 488982); also: 0% is about no effect
Procedure, shortened: as §1

[14] = biological target: D(1A) dopamine receptor (Homo sapiens) (UniProt P21728); experiment: HTS Assay for Allosteric Agonists of the Human D1 Dopamine Receptor: Primary Screen for Antagonists (AID 488983);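 also: calcium flux response to an EC80 dopamine challenge measured with no-wash dye; % is scaled to controls: 0 for no effect and ±100 for the full control effect; nearly all actives have a fitted effect of over 65% in size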
Procedure, shortened: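 In this primary screen, compounds are applied to calcium-dye-loaded HEK293 T-REx cells with force-coupled D1 expression induced overnight at 30 C. An EC80 of dopamine follows the 180 s compound phase, and calcium is monitored for a further 180 s.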

[15] = Validation screen for small molecules that induce genotoxicity in human embryonic kidney (HEK293T) cells expressing luciferase-tagged ELG1 (AID 493106); also: 0% is about no effect
Procedure, shortened: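 In this validation screen, increased ELG1-luciferase signal flags compounds causing genetic stress. HEK293T reporter cells are treated 16 hr (37 °C, 5% CO2), developed with ONE-Glo for 30 min at room temperature, and imaged on a CCD-based reader.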

[16] = biological target: ATPase family AAA domain-containing protein 5 (Homo sapiens) (UniProt Q96QE3); experiment: Validation screen for small molecules that inhibit ELG1-dependent DNA repair in human embryonic kidney (HEK293T) cells expressing luciferase-tagged ELG1 (AID 493107);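 also: cells co-treated with the DNA-damaging agent 5-fluorouridine alongside compound; series mostly up to about 46 µM; % is scaled to controls: 0 for no effect and ±100 for the full control effect; inhibitors lower the ELG1-luciferase luminescence signal; nearly all actives have a fitted effect of over 70% in size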
Procedure, shortened: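 Compounds reducing 5-fluorouridine-driven ELG1-luciferase signal in HEK293T cells were scored; exposure lasted 16 hr at 37 °C with luminescence detected via ONE-Glo.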

[17] = biological target: Thyrotropin-releasing hormone receptor (Homo sapiens) (UniProt P34981); experiment: qHTS for Small Molecule Agonists and Allosteric Enhancers of Human TRH Receptor: Validation Screen for Agonists (AID 493127;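 active = calcium activation more than 3 SD above the typical response in the agonist read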;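 also: intracellular calcium rise by fluo-8 fluorescence before TRH EC20 addition; 0% is about no effect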); details: TRH receptor agonist cell assay; at 2 µM; hits give high values
Procedure, shortened: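 Kinetic fluorescence assay of agonist-induced calcium release: overnight-plated TRHR cells, room-temperature fluo-8 loading, baseline then compound addition with per-second reads.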

[18] = biological target: Flap endonuclease 1 (Homo sapiens) (UniProt P39748); experiment: qHTS Validation Assay for the Inhibitors of Human Flap endonuclease 1 (FEN1) (AID 488816); also: % is scaled to controls: 0 for no effect and ±100 for the full control effect
Flap endonuclease 1 (Homo sapiens), sequence (P39748 whole entry, looked up): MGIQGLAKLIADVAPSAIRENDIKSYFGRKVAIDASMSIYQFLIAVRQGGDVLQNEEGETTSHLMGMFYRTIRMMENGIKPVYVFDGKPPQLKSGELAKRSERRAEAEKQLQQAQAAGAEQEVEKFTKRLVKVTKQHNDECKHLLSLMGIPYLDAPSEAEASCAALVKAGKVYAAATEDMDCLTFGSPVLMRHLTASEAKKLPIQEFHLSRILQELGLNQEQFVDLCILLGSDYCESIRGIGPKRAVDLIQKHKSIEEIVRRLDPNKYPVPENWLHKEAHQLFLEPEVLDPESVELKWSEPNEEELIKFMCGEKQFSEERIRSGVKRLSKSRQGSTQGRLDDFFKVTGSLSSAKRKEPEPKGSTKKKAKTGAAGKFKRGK
Procedure, shortened: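 qHTS format: compounds and 10 nM FEN1 incubated 15 min at room temperature before adding 50 nM substrate. Cleavage followed by reads at 0 and 15 min; normalized data fitted to a four-parameter Hill curve.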

Cn1ccnc1
inactive: outcome [1] | Potency [2] | Potency [3] | Potency [4] | outcome [5] | Potency [6] | Potency [7] | Potency [8] | outcome [9] | outcome [10] | outcome [11] | Potency [12] | Potency [13] | Potency [14] | Potency [15] | Potency [16] | activation [17] 1.38%

CC1CCN=C(N)S1 (stereo not drawn)
inactive: outcome [1] | Potency [2] | Potency [3] | Potency [4] | outcome [5] | Potency [6] | Potency [18] | Potency [7] | Potency [8] | outcome [9] | outcome [10] | outcome [11] | Potency [12] | Potency [14] | Potency [15] | Potency [16] | activation [17] -2.88%

Cn1c(=O)c2[nH]c(-c3ccc(S(=O)(=O)O)cc3)nc2n(C)c1=O
inactive: outcome [1] | Potency [2] | Potency [3] | Potency [4] | outcome [5] | Potency [6] | Potency [18] | Potency [7] | Potency [8] | outcome [9] | outcome [10] | outcome [11] | Potency [12] | Potency [14] | Potency [15] | Potency [16] | activation [17] 0.938%

CSC(=N)N
inactive: outcome [1] | Potency [2] | Potency [3] | Potency [4] | outcome [5] | Potency [6] | Potency [18] | Potency [7] | Potency [8] | outcome [9] | Potency [13] | Potency [14] | Potency [15] | Potency [16]

Nn1nnc2ccccc21
inactive: outcome [1] | Potency [2] | Potency [3] | Potency [4] | outcome [5] | Potency [6] | Potency [18] | Potency [7] | outcome [9] | outcome [10] | outcome [11] | Potency [12] | Potency [13] | Potency [14] | Potency [15] | Potency [16] | activation [17] 1.12%

C=C(C)C1CC=C(C(=O)O)CC1 (stereo not drawn)
inactive: outcome [1] | Potency [2] | Potency [3] | Potency [4] | outcome [5] | Potency [6] | Potency [7] | Potency [8] | outcome [9] | outcome [10] | outcome [11] | Potency [12] | Potency [13] | Potency [14] | Potency [15] | Potency [16] | activation [17] 1.12%

N=C(N)SCCc1cnc[nH]1
inactive: outcome [1] | Potency [2] | Potency [3] | Potency [4] | outcome [5] | Potency [6] | Potency [18] | Potency [7] | outcome [9] | outcome [10] | outcome [11] | Potency [12] | Potency [13] | Potency [14] | Potency [15] | activation [17] -0.375%

NC(N)=N[C@@H](CCC(=O)O)C(=O)O
inactive: outcome [1] | Potency [2] | Potency [3] | Potency [4] | outcome [5] | Potency [6] | Potency [18] | Potency [7] | Potency [8] | outcome [9] | outcome [10] | outcome [11] | Potency [12] | Potency [13] | Potency [14] | Potency [15] | Potency [16] | activation [17] 0.0625%
